Test results published in PubChem BioAssay (NCI).
About 83,000 compounds went through this panel and 20% of them were active in at least one assay; those are over-represented in the sample as a whole.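 Results are percent growth after 48 hours of single-concentration exposure. 100 means growth as in untreated cells, lower positive values show inhibition; negative values down to -100 show cell death.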 A number with no mark means an inactive call. Calls of active or inactive are those of the source. The calls were made as follows: active = growth percent below 10; inactive = the rest.

Tests used:
Assay in all cases: NCI-60 one-dose screen, 48 h (100 = growth as untreated, 0 = no growth, -100 = all killed)
Conditions in all cases: 10 µM unless noted
DU-145 prostate = system: DU-145 prostate
K-562 leukemia = system: K-562 leukemia
MALME-3M melanoma = system: MALME-3M melanoma
MDA-MB-231 breast = system: MDA-MB-231 breast
RXF 393 renal = system: RXF 393 renal
SF-268 CNS = system: SF-268 CNS
SF-295 CNS = system: SF-295 CNS
SF-539 CNS = system: SF-539 CNS
UACC-257 melanoma = system: UACC-257 melanoma
M14 melanoma = system: M14 melanoma

| Structure (SMILES) | growth (DU-145 prostate) | growth (K-562 leukemia) | growth (MALME-3M melanoma) | growth (MDA-MB-231 breast) | growth (RXF 393 renal) | growth (SF-268 CNS) | growth (SF-295 CNS) | growth (SF-539 CNS) | growth (UACC-257 melanoma) | growth (M14 melanoma) |
| --- | --- | --- | --- | --- | --- | --- | --- | --- | --- | --- |
| Cc1cc(N/N=C/c2nc(-c3ccccc3)oc2C)c2cc(Cl)ccc2n1 | -31.3% (active) | -29.3% (active) | -88.9% (active) | -95.1% (active) | -88.3% (active) | -60.3% (active) | -85% (active) | 8.72% (active) | 106% | -87.4% (active) |
| CCCCCCCCN(CCCCCCCC)CCCCCCNc1cc(OC)cc2cccnc12 | 27.4% | 80.1% | 61.7% | 52% | 108% | 83.4% | 109% | 111% | 18.2% | -1.6% (active) |
| COc1ccc(C(=O)N2NC(=O)/C(=C/c3ccccc3F)N=C2c2ccccc2)cc1 | 115% | 104% | 109% | 106% | 106% | 105% | 101% | 131% | 99.7% | 111% |
| N#Cc1c(-c2ccccc2)cc(-c2ccccc2)n(CC(=O)NO)c1=O | 61% | 6.26% (active) | 66% | 42.8% | 27.9% | 52.5% | 63.5% | 63.9% | 67.5% | 64.8% |
| O=C(c1ccccc1)c1c(/C=C/c2ccccc2)c2ccccc2[nH]c1=O | 115% | 82.4% | 98.3% | 101% | 78.9% | 86.2% | 95.6% | 99.2% | 95.6% | 107% |
| COc1ccc(/C=C2\N=C(c3ccccc3)N(C(=O)c3ccccc3O)NC2=O)cc1 | 110% | 86.5% | 89.9% | 84.6% | 105% | 108% | 92.9% | 95.3% | 110% | 98.8% |
| Cc1ccc(S(=O)(=O)Nc2c(Br)cc(Br)cc2C(N)=O)cc1 | 113% | 119% | 87.4% | 103% | 93.1% | 109% | 97.3% | 101% | 107% | 94.5% |
| CC12CCC3C4(C)COC(c5ccccc5Cl)OC4CCC3(C)C1CC(C1=CCOC1=O)O2 (stereo not given) | 83.9% | 23.9% | 90.6% | 71.7% | 80.4% | 70.1% | 64.3% | 84.7% | 49.3% | 65.9% |
| S=c1[nH]nc(-c2cc3ccc2CCc2ccc(cc2)CC3)n1-c1ccccc1 | 101% | 87% | 100% | 95% | 129% | 113% | 91.7% | 110% | 103% | 97.2% |
| Fc1ccc(Nc2ncnc3ccc(-c4cnc5[nH]ccc5c4)cc23)cc1Cl | 40.4% | 4.25% (active) | 2.95% (active) | -16.9% (active) | -27.3% (active) | 32.8% | -32.2% (active) | -73.2% (active) | 39.2% | 42.7% |
| CCN(CC)CCOc1ccc(/C(=C(/C)c2ccccc2)c2ccc(OC(C)=O)cc2)cc1 | 105% | 87.2% | 99.1% | 108% | 100% | 93.2% | 103% | 101% | 120% | 98.3% |
| C=C(C)[C@@H]1C[C@@H]2Cc3cc(Cl)ccc3N1O2 | 123% | 97.7% | 91.4% | 99.2% | 104% | 106% | 108% | 99.6% | 102% | 95.3% |
| COc1ccc(-c2nc(N3CCCC3=O)sc2Br)cc1OC | 114% | 94% | 111% | 93.7% | 89.9% | 104% | 93.5% | 96.9% | 98.5% | 116% |
| COc1ccc(-c2[nH]nc(N)c2-c2cc(OC)c3c(c2)OCO3)cc1 | 92.3% | 22.4% | 46.9% | 43% | 95.9% | 64.9% | 53.9% | 59.3% | 79.3% | 22.1% |
| COc1ccc2c(c1)[nH]c(=O)c1c3cc(OC)ccc3cn21 | 0.89% (active) | 25.6% | 60.4% | 0.629% (active) | -39.9% (active) | -3.31% (active) | -18% (active) | 7.14% (active) | 72.5% | 25.4% |
| CN(C)CCOC(=O)Nc1ccccc1Cl | 123% | 111% | 94.8% | 107% | 120% | 112% | 114% | 110% | 121% | 100% |
| COc1ccc(CN2CCc3c(Sc4ccccc4)nc(N)nc3C2=O)c(OC)c1 | 77.4% | 48.3% | 38.9% | 69% | 44.4% | 67.3% | 69.6% | 66.5% | 50.5% | 61.7% |
| COC(=O)c1cccc2c1N(C)c1c(cccc1C(=O)OC)CC2 | 107% | 121% | 115% | 111% | 124% | 98.8% | 104% | 106% | 121% | 104% |
| O=[N+]([O-])c1cccc(-c2nc3sccn3c2-c2ccnc(NCCCNS(=O)(=O)c3ccc(C(F)(F)F)cc3)n2)c1 | 47.3% | 20.6% | 30.5% | 57.3% | 55.6% | 38.1% | 27.2% | 70.9% | 37.4% | 27.7% |
| CCN(CC)CCCNc1nccc2ccc(Cl)cc12 | 113% | 107% | 111% | 87% | 97.6% | 111% | 100% | 104% | 91% | 95% |
| O=c1cc/c(=N\Nc2ccccc2)c(=O)/c1=N/Nc1ccccc1 | 106% | 105% | 119% | 100% | 121% | 90.5% | 122% | 94.6% | 137% | 82.2% |
| COc1ccc(-n2c(=S)sc3c(Cl)nc(C)nc32)c(OC)c1 | 6.39% (active) | 2.62% (active) | 80.2% | -14.9% (active) | 42.6% | 4.67% (active) | 85.1% | 20% | 77.9% | -18.8% (active) |
| O=C1C(Cl)=C(Nc2ccccn2)C(=O)c2ccccc21 | -10.9% (active) | 29.6% | -16.4% (active) | 62.1% | 95.3% | 58.8% | 82.9% | 25.4% | -10% (active) | 89.5% |
| N=c1ccc2nc3ccc(N)cc3sc-2c1 | 89.4% | 26.6% | 31.8% | 17% | 73.5% | 39.7% | 35.5% | 2.29% (active) | 2.21% (active) | 13.8% |
| COc1cccc(-c2cc3c(O)cc(C#N)cc3[nH]2)c1 | 101% | 82.5% | 100% | 73% | 112% | 98.9% | 90.6% | 85.5% | 86.9% | 86.6% |
| C=C(C)[C@@H]1CC[C@]2(C(=O)O)CC[C@]3(C)[C@H](CC[C@@H]4[C@@]5(C)C[C@@H](CC#Cc6ccc(C(F)(F)F)cc6)[C@H](O)C(C)(C)[C@@H]5CC[C@]43C)[C@@H]12 | 22.6% | 7.68% (active) | -43.3% (active) | -10% (active) | -34.4% (active) | 12.6% | -21.6% (active) | -59.5% (active) | 7.33% (active) | -51.7% (active) |
| c1ccc(-c2nnc(-c3ccccn3)s2)nc1 | 110% | 93.9% | 86.3% | 95.1% | 109% | 95.4% | 100% | 99.8% | 96% | 82.8% |
| C/C=C(\C)C(C(=O)NC1CCCCC1)N(C(=O)C1CCc2cc(F)ccc2O1)c1ccc(Cl)cc1 (stereo not given) | 108% | 99.7% | 109% | 103% | 109% | 97.2% | 97.5% | 98.2% | 98.8% | 103% |
